Inhibition data for 38 compounds are collected here from PubChem BioAssay.

Calls of active or inactive are those of the source. Unless noted, no stated cut-off is given here; in the data, active means inhibition above about 36%; inactive means the rest.

Chain of Steroidogenic factor 1 (Homo sapiens) (Q13285 whole entry, looked up): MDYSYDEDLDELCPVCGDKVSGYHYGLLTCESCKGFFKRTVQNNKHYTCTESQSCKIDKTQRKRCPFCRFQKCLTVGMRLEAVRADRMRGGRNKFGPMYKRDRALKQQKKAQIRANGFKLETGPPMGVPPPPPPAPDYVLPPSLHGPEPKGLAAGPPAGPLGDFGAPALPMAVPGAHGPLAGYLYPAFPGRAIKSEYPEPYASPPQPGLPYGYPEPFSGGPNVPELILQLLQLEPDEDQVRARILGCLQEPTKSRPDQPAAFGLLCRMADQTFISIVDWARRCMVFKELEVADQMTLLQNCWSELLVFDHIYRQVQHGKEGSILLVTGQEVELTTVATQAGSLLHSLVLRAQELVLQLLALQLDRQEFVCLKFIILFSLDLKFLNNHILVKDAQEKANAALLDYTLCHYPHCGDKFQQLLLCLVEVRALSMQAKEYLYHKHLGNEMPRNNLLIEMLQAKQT

System in the first assay: not listed separately
Description: StAR promoter reporter inhibitors, counter-screen for LRH-1 inverse agonist project, cell-based, luminescence, high throughput (AID 651611; in the data active means inhibition above about 28%). Particulars: StAR promoter luciferase reporter counterscreen, at 3.6 µM, hits give high values.
On to `CN(C)CCNC(=O)c1ccc(Cl)c2cc3ccccc3nc12`, for which the inhibition is 70.1% (active).

On to `C=C1C(=O)C23CCC4C(C)(C(=O)OC)CCCC4(C)C2CCC1(O)C3` (stereo not given), for which the inhibition is 67.4% (active).

`O=C(CCl)Nc1ccc(Oc2cnc3ccccc3n2)cc1`: the inhibition is 43.6% (active).

In the case of `CC1(C)CC(N2CCCC2)=CC(=[N+]2CCCC2)C1`, the inhibition is 12% (inactive).

For `Cc1ccc(C(=O)C(C(=O)/C=C/c2ccccc2)=C2SCCCS2)cc1`, the inhibition is 30.6% (active).

For the compound `Cc1ncc(CO)c(/C=N/Nc2ccc(C(F)(F)F)cn2)c1O`, the inhibition was 71.1% (active).

On to `COc1ccc(S(=O)(=O)N2CCOCC2)cc1NC(=O)CCNC(=O)c1ccc(Br)cc1`, for which the inhibition is 90.4% (active).

Take `Cc1ccc(Oc2ccc(C(=O)NCc3ccncc3)cc2)cc1`: the inhibition was 10.2% (inactive).

The target in the next assay is Nuclear receptor subfamily 5 group A member 2 (Homo sapiens) (UniProt O00482). Description: LRH-1 (NR5A2) inverse agonists, retest, confirmation, cell-based, luminescence (AID 651613; in the data active means inhibition above about 42%;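 further: HEK293T cells co-transfected with LRH-1 and StAR promoter luciferase reporter; 0% = vehicle wells and 100% = parental cells lacking receptor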). As to conditions: cell-based LRH-1 luciferase reporter, inverse agonism; at 3.6 µM; hits give high values. A general note: Reporter assays use an easily measured gene product as a stand-in for the process of interest.
Chain of Nuclear receptor subfamily 5 group A member 2 (Homo sapiens) (O00482 whole entry, looked up): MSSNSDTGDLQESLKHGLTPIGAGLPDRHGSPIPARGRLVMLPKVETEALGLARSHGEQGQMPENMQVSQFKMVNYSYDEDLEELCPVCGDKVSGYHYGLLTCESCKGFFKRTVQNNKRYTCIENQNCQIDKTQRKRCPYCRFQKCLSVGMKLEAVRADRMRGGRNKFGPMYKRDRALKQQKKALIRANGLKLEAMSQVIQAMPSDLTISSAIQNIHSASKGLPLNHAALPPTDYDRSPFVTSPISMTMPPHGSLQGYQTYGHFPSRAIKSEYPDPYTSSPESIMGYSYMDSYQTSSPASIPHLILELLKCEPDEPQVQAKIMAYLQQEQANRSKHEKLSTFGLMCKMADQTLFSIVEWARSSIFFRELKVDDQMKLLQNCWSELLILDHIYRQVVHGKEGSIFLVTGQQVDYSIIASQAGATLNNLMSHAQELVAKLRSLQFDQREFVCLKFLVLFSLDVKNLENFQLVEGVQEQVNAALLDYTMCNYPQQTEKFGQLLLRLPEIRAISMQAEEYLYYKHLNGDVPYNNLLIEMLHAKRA
Take `O=C1c2c(O)ccc(O)c2C(=O)c2c(NCCNCCO)ccc(NCCNCCO)c21`: the inhibition was 77.4% (active).

Regarding `CN(C)CCNC(=O)c1ccc(Cl)c2cc3ccccc3nc12`, the inhibition was 73.1% (active).

Consider `C=C1C(=O)C23CCC4C(C)(C(=O)OC)CCCC4(C)C2CCC1(O)C3` (stereo not given), for which the inhibition is 70.5% (active).

For `O=C(CCl)Nc1ccc(Oc2cnc3ccccc3n2)cc1`, the inhibition was 74.4% (active).

As to `CC1(C)CC(N2CCCC2)=CC(=[N+]2CCCC2)C1`, the inhibition was 62% (active).

`COc1ccc(CCNc2c(C)c(C)nc3ncnn23)cc1`: the inhibition was 58.5% (active).

In the case of `Cc1ccc(C(=O)C(C(=O)/C=C/c2ccccc2)=C2SCCCS2)cc1`, the inhibition is 54.2% (active).

For the compound `Cc1ncc(CO)c(/C=N/Nc2ccc(C(F)(F)F)cn2)c1O`, the inhibition is 84% (active).

Regarding `COc1ccc(S(=O)(=O)N2CCOCC2)cc1NC(=O)CCNC(=O)c1ccc(Br)cc1`, the inhibition was 100% (active).

Take `Cc1ccc(Oc2ccc(C(=O)NCc3ccncc3)cc2)cc1`: the inhibition is 76.8% (active).

Another assay concerns the target Steroidogenic factor 1 (Homo sapiens) (UniProt Q13285). Description: SF1 (NR5A1) inverse agonists, counter-screen for LRH-1 inverse agonist project, cell-based, luminescence, high throughput (AID 651614; in the data active means inhibition above about 44%;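 further: cells cotransfected with StAR promoter reporter and SF1 expression vector; 0% = vehicle on cells with receptor and 100% = vehicle on cells lacking receptor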). Particulars: cell-based SF1 luciferase reporter, at 3.6 µM, hits give high values. For orientation: A counterscreen serves to expose hits that act by an unwanted route or on another target.
For `O=C1c2c(O)ccc(O)c2C(=O)c2c(NCCNCCO)ccc(NCCNCCO)c21`, the inhibition is 56.3% (active).

On to `CN(C)CCNC(=O)c1ccc(Cl)c2cc3ccccc3nc12`, for which the inhibition was 67.4% (active).

On to `C=C1C(=O)C23CCC4C(C)(C(=O)OC)CCCC4(C)C2CCC1(O)C3` (stereo not given), for which the inhibition was 82.1% (active).

Consider `O=C(CCl)Nc1ccc(Oc2cnc3ccccc3n2)cc1`, for which the inhibition is 77.4% (active).

For `CC1(C)CC(N2CCCC2)=CC(=[N+]2CCCC2)C1`, the inhibition was 55.2% (active).

On to `COc1ccc(CCNc2c(C)c(C)nc3ncnn23)cc1`, for which the inhibition was 62.6% (active).

For the compound `Cc1ccc(C(=O)C(C(=O)/C=C/c2ccccc2)=C2SCCCS2)cc1`, the inhibition is 47.2% (active).

Turning to `Cc1ncc(CO)c(/C=N/Nc2ccc(C(F)(F)F)cn2)c1O`, the inhibition is 70.5% (active).

On to `COc1ccc(S(=O)(=O)N2CCOCC2)cc1NC(=O)CCNC(=O)c1ccc(Br)cc1`, for which the inhibition was 95% (active).

Turning to `Cc1ccc(Oc2ccc(C(=O)NCc3ccncc3)cc2)cc1`, the inhibition is 67.9% (active).

System in a further assay: not listed separately
Description: VP16 transactivation reporter inhibitors, counter-screen for LRH-1 inverse agonist project, cell-based, luminescence, high throughput (AID 651615; in the data active means inhibition above about 33%). Particulars: Gal4-VP16 luciferase reporter cells, at 3.6 µM, hits give high values.
Regarding `CN(C)CCNC(=O)c1ccc(Cl)c2cc3ccccc3nc12`, the inhibition was 61% (active).

Take `C=C1C(=O)C23CCC4C(C)(C(=O)OC)CCCC4(C)C2CCC1(O)C3` (stereo not given): the inhibition is 74% (active).

For the compound `O=C(CCl)Nc1ccc(Oc2cnc3ccccc3n2)cc1`, the inhibition was 18.3% (inactive).

As for `CC1(C)CC(N2CCCC2)=CC(=[N+]2CCCC2)C1`, the inhibition is 51.4% (active).

Turning to `Cc1ccc(C(=O)C(C(=O)/C=C/c2ccccc2)=C2SCCCS2)cc1`, the inhibition was 44.5% (active).

With `Cc1ncc(CO)c(/C=N/Nc2ccc(C(F)(F)F)cn2)c1O`, the inhibition is 65.7% (active).

As to `COc1ccc(S(=O)(=O)N2CCOCC2)cc1NC(=O)CCNC(=O)c1ccc(Br)cc1`, the inhibition was 67.4% (active).

Turning to `Cc1ccc(Oc2ccc(C(=O)NCc3ccncc3)cc2)cc1`, the inhibition is 52.9% (active).

The next assay relates to transactivating tegument protein VP16 (Human herpesvirus 1). Kind of assay: VP16 transactivation reporter inhibitors, counter-screen for SRC2 inhibitor project, cell-based, luminescence, single concentration (AID 652007). As to conditions: cell-based VP16 transactivation luciferase reporter, at 8.9 µM, hits give high values.
Consider `CN(C)S(=O)(=O)N1CCC(Oc2cccc(C(=O)NC3CCCCC3)c2)CC1`, for which the inhibition was 4.19% (inactive).

For the compound `O=C(Nc1ccc2c(c1)OCCO2)c1[nH]c(C(F)(F)F)nc1-c1ccccc1`, the inhibition was -38.1% (inactive).

In the case of `CCN1CCN(C(=S)c2ccc(-c3ccccc3)cc2)CC1`, the inhibition was 15.4% (inactive).

`O=C(Nc1ccc(OCc2ccccc2Cl)cc1)c1cccnc1`: the inhibition was 27% (inactive).

Turning to `COc1ccc2c(=O)cc(-c3ccncc3)oc2c1OC`, the inhibition was -15.8% (inactive).

For the compound `CCN(C(=O)c1cc(S(=O)(=O)N2CCCCC2)c[nH]1)c1ccc(OC)cc1`, the inhibition was 8.33% (inactive).

`CCn1ccnc1CN(C)Cc1cn[nH]c1-c1ccc(F)cc1F`: the inhibition was -19.6% (inactive).

As for `C=C1C(=O)C23CCC4C(C)(C(=O)OC)CCCC4(C)C2CCC1(O)C3` (stereo not given), the inhibition was 83.1% (active).

Regarding `O=S(=O)(Nc1ccc2c(c1)OCCO2)c1cccc2nsnc12`, the inhibition was -9.03% (inactive).

In the case of `Cc1noc(/C=C/c2ccco2)c1S(=O)(=O)N1CCC(C(=O)Nc2ccc(Cl)cn2)CC1`, the inhibition was 17.2% (inactive).

Take `CC(C)CCNC(=O)c1sc2ccc(S(=O)(=O)N3CCCCC3)cc2c1N`: the inhibition is 7.45% (inactive).

For `Cn1nnnc1Sc1ncnc2scc(-c3ccc4c(c3)OCO4)c12`, the inhibition was 0.45% (inactive).

For the compound `COc1ccccc1NS(=O)(=O)c1cccc(NC(=O)c2cncc(Br)c2)c1`, the inhibition was 14.8% (inactive).

`O=[N+]([O-])c1ccc2c(c1)-c1ccccc1C2=NO`: the inhibition was 12.1% (inactive).

With `CC1CCN(c2ccc(-c3cccc(NC(=O)C(F)(F)F)c3)nn2)CC1`, the inhibition is -9.14% (inactive).

`COc1cccc(N2CCN(c3c(C#N)c(C(F)(F)F)nn3C)CC2)c1`: the inhibition is -6.45% (inactive).

Turning to `O=C(CCl)Nc1ccc(Oc2cnc3ccccc3n2)cc1`, the inhibition was 19.5% (inactive).

`CCOC(=O)c1c(C)cc2c(CO)n[nH]c(=O)c2c1C`: the inhibition was -8.56% (inactive).

For `Cc1nc2sc(C(N)=O)c(N)c2c(C)c1CC(=O)c1ccccc1`, the inhibition was -52.2% (inactive).

Turning to `Cc1ccc(C(=O)C(C(=O)/C=C/c2ccccc2)=C2SCCCS2)cc1`, the inhibition was 42.6% (active).

As to `Cc1ncc(CO)c(/C=N/Nc2ccc(C(F)(F)F)cn2)c1O`, the inhibition is 8.88% (inactive).

In the case of `Cc1ccc(-c2cc(C(=O)NCCCN3CCOCC3)no2)cc1`, the inhibition is -12.9% (inactive).

On to `O=C(Nc1ccc(N2CCN(C(=O)c3ccco3)CC2)c(Cl)c1)c1cc2ccccc2o1`, for which the inhibition is 53.3% (active).

`Cc1ccc(C(=O)c2cccc(N)c2)cc1C`: the inhibition was 58% (active).

On to `COc1ccc(S(=O)(=O)N2CCOCC2)cc1NC(=O)CCNC(=O)c1ccc(Br)cc1`, for which the inhibition was 2.56% (inactive).

Regarding `Cc1ccc(OCC(=O)NC(=S)Nc2ccccn2)c(Br)c1`, the inhibition was 20.5% (inactive).

`O=C1CCC2S/C(=C/Nc3ccc(C(F)(F)F)cc3)C(=O)N12` (stereo not given): the inhibition is 3.33% (inactive).

Regarding `Cc1ccc(Oc2ccc(C(=O)NCc3ccncc3)cc2)cc1`, the inhibition was 7.11% (inactive).

As to `c1ccc2c(-c3cccc4nccn34)cncc2c1`, the inhibition was 5.09% (inactive).

On to `CC(C)(C)c1cc(/C=N/O)cc(C(C)(C)C)c1O`, for which the inhibition was -7.33% (inactive).

Consider `COc1ccc(-c2noc(CCCCC(=O)N3CCN(c4cc(C)ccc4C)CC3)n2)cc1`, for which the inhibition was 29.6% (inactive).

As for `Cc1cc(NC2CCCC2)n2ncc(-c3ccccc3)c2n1`, the inhibition was -46.2% (inactive).

Take `CCn1c(Oc2cccc(Br)c2)nc2c1c(=O)n(C)c(=O)n2C`: the inhibition is -33.4% (inactive).

As to `Cc1sc2ncnc(N3CCC(C(=O)N(C)CC(=O)Nc4cccc(F)c4)CC3)c2c1C`, the inhibition was -11.2% (inactive).

The inhibition is the relative decrease from the control value, in per cent.
